PGK inhibitor: qHTS Assay to Find Inhibitors of Phosphoglycerate Kinase; Phosphoglycerate kinase, glycosomal (Trypanosoma brucei brucei), P07378; PGK/GAPDH coupled, Kinase-Glo luminescence, 60 min; Potency, µM (series often up to 57.5 µM), inactives show at the top dose activity change, negative = inhibition, most hits filed as inhibitors; 380,000 tested, 0.043% active; AID 602233, 2012; further: on the % scale 0 is the no-effect control and ±100 the full control effect; nearly all actives have a fitted effect of over 60% in size
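Luminescent ATP detection (Kinase-Glo Plus) follows a 60-minute room-temperature incubation, with wells lacking PGK as controls. Buffer: 100 mM TEA (pH 7.6), 5 mM MgCl2, 0.01% Tween-20. Coupling enzyme GAPDH (100 nM final) supplies unstable 1,3-BPG in-well.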
Pol beta inh: qHTS Assay for Inhibitors of DNA Polymerase Beta; P06746; Pol beta primer extension/strand displacement, fluorescence kinetic; Potency, µM (top dose mostly 114 µM), inactives show at the highest dose activity change, negative = inhibition, most hits filed as inhibitors; 340,000 tested, 1.3% active; further: on the % scale 0 is the no-effect control and ±100 the full control effect
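Kinetic readout of DNA synthesis with strand displacement by Pol beta. Compound and 10 nM enzyme sit 15 min at room temperature; 50 nM substrate starts the reaction, read immediately and at 10 min.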
Pol iota inh: qHTS for Inhibitors of Polymerase Iota. DNA polymerase iota (Homo sapiens), Q9UNA4. Pol iota fluorescent replication assay, 10 min. Potency, µM (titrated, usually from 115 µM), without a hit: top-dose activity, negative = inhibition, hits mostly inhibitors. 390,000 tested, 1% active. AID 588590, 2011
Target sequence (Q9UNA4 whole entry, looked up): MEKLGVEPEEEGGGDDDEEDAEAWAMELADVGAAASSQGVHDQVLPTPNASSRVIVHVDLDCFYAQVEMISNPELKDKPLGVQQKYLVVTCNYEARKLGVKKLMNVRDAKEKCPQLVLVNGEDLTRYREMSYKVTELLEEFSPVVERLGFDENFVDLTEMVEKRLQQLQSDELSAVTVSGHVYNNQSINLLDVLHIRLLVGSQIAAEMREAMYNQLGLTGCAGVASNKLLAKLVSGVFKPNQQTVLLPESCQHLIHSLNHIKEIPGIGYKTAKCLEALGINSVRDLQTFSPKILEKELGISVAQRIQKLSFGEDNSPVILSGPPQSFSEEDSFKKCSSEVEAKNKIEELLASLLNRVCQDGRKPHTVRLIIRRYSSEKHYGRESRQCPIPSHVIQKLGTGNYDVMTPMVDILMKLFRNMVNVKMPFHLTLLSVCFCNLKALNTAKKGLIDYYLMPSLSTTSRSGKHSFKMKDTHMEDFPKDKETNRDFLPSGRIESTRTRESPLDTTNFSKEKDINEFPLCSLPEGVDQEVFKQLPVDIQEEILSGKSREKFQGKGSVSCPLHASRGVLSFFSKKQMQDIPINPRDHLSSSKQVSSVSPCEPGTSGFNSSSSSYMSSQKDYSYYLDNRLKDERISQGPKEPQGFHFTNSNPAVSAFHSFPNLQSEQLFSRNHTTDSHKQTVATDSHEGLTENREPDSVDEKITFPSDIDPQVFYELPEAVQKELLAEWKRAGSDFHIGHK
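Pol iota at 10 nM preincubated 15 min with compounds at room temperature; reaction started with fluorescent substrate, 50 nM final. Fluorescence read kinetically at 0 and 10 min; buffer-only wells as negative control.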
Pol eta inh-1: qHTS for Inhibitors of Polymerase Eta; DNA polymerase eta (Homo sapiens), Q9Y253; recombinant Pol eta, fluorescent DNA replication assay; Potency, µM (series often up to 114 µM), for inactives: top-dose activity change, negative = inhibition, most hits filed as inhibitors; 390,000 tested, 1.2% active; AID 588591, 2011; further: on the % scale 0 is the no-effect control and ±100 the full control effect
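Pol eta (10 nM) was preincubated with compounds for 15 min at room temperature, after which fluorescent replication substrate (50 nM final) was added to start the reaction. Fluorescence was read kinetically at 0 and 10 min.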
Pol kappa inh-1: qHTS for Inhibitors of Polymerase Kappa; DNA polymerase kappa (Homo sapiens), Q9UBT6; Potency, µM (series often up to 107 µM), without a hit: at the highest dose activity, negative = inhibition, most hits filed as inhibitors; purified Pol kappa, fluorescent DNA synthesis assay, 10 min; 400,000 tested, 0.53% active; further: on the % scale 0 is the no-effect control and ±100 the full control effect
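Pol kappa 10 nM + cpd, 15 min RT; start w/ substrate 50 nM final; fluorescence kinetic read, 0 and 10 min. Neg ctrl: buffer, no enzyme.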
FEN1 inh: qHTS Assay for the Inhibitors of Human Flap endonuclease 1 (FEN1); P39748; Recombinant FEN1 flap cleavage, fluorescence, 15 min; Potency, µM (highest dose often 114 µM), inactives show at the top dose activity change, negative = inhibition, actives largely listed as inhibitors; 390,000 tested, 0.35% active; AID 588795, 2011; further: on the % scale 0 is the no-effect control and ±100 the full control effect; nearly all actives have a fitted effect of over 65% in size
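FEN1 at 10 nM preincubated with compounds 15 min at room temperature, then flap DNA substrate added at 50 nM final. Signal read at 0 and 15 min; concentration-response fitted with four-parameter Hill equation.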
PGK validate: qHTS for inhibitors of Phosphogylcerate Kinase: Hit Validation Screen; shares compounds with Pol kappa inh-1; TbPGK coupled GAPDH assay, Kinase-Glo luminescence; Potency, µM (titrated, usually from 57.5 µM), for the others: at the top dose activity change, negative = inhibition, usual class: inhibitors; 500 tested, 79% active; AID 686980, 2013; further: on the % scale 0 is the no-effect control and ±100 the full control effect; nearly all actives have a fitted effect of over 65% in size
Pol iota confirm: qHTS for Inhibitors of Polymerase Iota: Confirmatory Assay for Cherry-picked Compounds | Potency, µM, hits mostly inhibitors | 1,500 tested, 77% active | shares compounds with Pol kappa inh-1 | Pol iota primer extension, TAMRA/BHQ fluorescence
Pol kappa inh-2: qHTS for Inhibitors of Polymerase Kappa: Confirmatory Assay for Cherry-picked Compounds; shares compounds with Pol eta inh-1; purified Pol-kappa, fluorescent strand-displacement substrate; Potency, µM, most hits filed as inhibitors; 920 tested, 76% active
Pol eta inh-2: qHTS for Inhibitors of Polymerase Eta: Confirmatory Assay for Cherry-picked Compounds; 2,600 tested, 64% active; Potency, µM, actives largely listed as inhibitors; Pol eta primer extension, TAMRA/BHQ fluorescence, 10 min; shares compounds with Pol eta inh-1
The depositor's hits bear a star; [ ] = dose if it differs, or a comment. Only some compounds are listed: those with a hit (about 2.4% of all), similar ones and a draw of the others. The call rests on the fitted dose curve; in most records, active means well fitted curve in the direction sought with a large enough effect; inconclusive means small, poorly fitted or top-dose-only effect, or another doubt; inactive means no such curve, though single readings can be large; an effect the other way counts as inactive or inconclusive. Potency means the concentration at half of the fitted maximal effect.

Results for O=C(Nc1ccc2c(c1)OCCO2)c1coc2ccccc2c1=O ?
PGK inhibitor: inconclusive; Pol beta inh: 41%; Pol iota inh: 6%; Pol eta inh-1: inconclusive; Pol kappa inh-1: -4%; FEN1 inh: 2%; PGK validate: 4.1µM*

What do the screens show for `O=C(CSc1nc2ccccc2o1)N/N=C/c1ccc(O)c(O)c1`?
PGK inhibitor: inconclusive; Pol beta inh: inconclusive; Pol iota inh: 2.5µM*; Pol eta inh-1: 3.5µM*; Pol kappa inh-1: 7.1µM*; FEN1 inh: inconclusive; PGK validate: 3.3µM*; Pol iota confirm: 17*; Pol kappa inh-2: 8.4*; Pol eta inh-2: 12*

How did CCCCN(C)S(=O)(=O)c1cc(-c2cc(C)no2)ccc1C do in these assays?
PGK inhibitor: 8%; Pol beta inh: 18%; Pol iota inh: 1%; Pol eta inh-1: -8%; Pol kappa inh-1: 7%; FEN1 inh: -14%

How did COc1ccc(CNC(=O)COC(=O)c2ccc(S(=O)(=O)NCc3ccco3)cc2)cc1 do in these assays?
PGK inhibitor: inconclusive; Pol iota inh: 50µM*; Pol eta inh-1: 32µM*; Pol kappa inh-1: inconclusive; FEN1 inh: 6%; Pol iota confirm: inconclusive; Pol eta inh-2: 67*

How did CNC(=O)C1CCC(Cn2c(=O)c3sccc3n(Cc3ccccc3)c2=O)CC1 (stereo unspecified) do in these assays?
PGK inhibitor: -2%; Pol beta inh: 12%; Pol iota inh: 1%; Pol eta inh-1: -5%; Pol kappa inh-1: 25%; FEN1 inh: 1%

Results for CCOc1ccc(/C=N/NC(=O)c2cc(-c3ccco3)nc3ccccc23)cc1 ?
PGK inhibitor: 0%; Pol beta inh: 15%; Pol iota inh: inconclusive; Pol eta inh-1: -7%; Pol kappa inh-1: -4%; FEN1 inh: 13%

What do the screens show for `Cc1ccc(C(=O)OCC(=O)NCc2ccco2)s1`?
PGK inhibitor: -11%; Pol beta inh: 22µM*; Pol iota inh: 28µM*; Pol eta inh-1: 22µM*; Pol kappa inh-1: 79µM*; FEN1 inh: -12%; Pol iota confirm: 42*; Pol eta inh-2: 67*

What do the screens show for `CC1(C)CC(=O)C2=C(C1)Nc1ccccc1NC2c1ccc(F)cc1` (stereo unspecified)?
PGK inhibitor: -2%; Pol beta inh: -9%; Pol iota inh: 1%; Pol eta inh-1: 0%; Pol kappa inh-1: 1%; FEN1 inh: 15%

How did COc1cc(NC(=O)c2nnn(CC(=O)Nc3cc(C)ccc3C)c2N)cc(OC)c1 do in these assays?
PGK inhibitor: -6%; Pol beta inh: 2%; Pol iota inh: 7%; Pol eta inh-1: -19%; Pol kappa inh-1: -12%; FEN1 inh: -3%

What do the screens show for `Cc1ccc2nc(/C(C#N)=C/c3cccc(Br)c3)[nH]c2c1`?
PGK inhibitor: -27%; Pol beta inh: 22µM*; Pol iota inh: inconclusive; Pol eta inh-1: 56µM*; Pol kappa inh-1: -19%; FEN1 inh: -13%; Pol iota confirm: 42*; Pol kappa inh-2: 17*; Pol eta inh-2: 60*

What do the screens show for `O=C(O)/C=C/c1ccc2ccccc2c1`?
Pol iota inh: -22%; Pol kappa inh-1: inconclusive; FEN1 inh: inconclusive

How did C(=C\c1ccnc2ccccc12)/c1cccnc1 do in these assays?
Pol iota inh: 1%; Pol kappa inh-1: 3%; FEN1 inh: 8%

What do the screens show for `Nc1c(/C=C2/C=CC(=O)C(O)=C2)c(=O)nc2sc(CC(=O)N3CCOCC3)nn12`?
PGK inhibitor: inconclusive; Pol iota inh: 8.9µM*; Pol eta inh-1: 3.5µM*; Pol kappa inh-1: inconclusive; FEN1 inh: 25µM*; PGK validate: 9.2µM*; Pol iota confirm: 17*; Pol eta inh-2: 6*

What do the screens show for `CCS(=O)(=O)N1CCc2cc(C(=O)NC(C)c3ccccc3)ccc21` (stereo unspecified)?
PGK inhibitor: -8%; Pol beta inh: -12%; Pol iota inh: 10%; Pol eta inh-1: -9%; Pol kappa inh-1: -3%; FEN1 inh: 4%
